Experimental data published in the supplement of paper PMC10849652.
Of roughly 7,900 targets only a part is listed; those with a hit were picked by preference. About 0.6% of all pairs of compound and target were hits. A number with no mark means an inactive call.

Key:
Test in all cases: log2 fold change, soluble protein after heating vs DMSO (PISA); higher = thermal stabilisation; K562 cells, 10 uM, 30 min; active = over 0.2 and 3.5 SD of the protein, either way, in both replicates (recomputed)
[1] = compound: CC[C@@H]1C(=O)N(C)c2cnc(Nc3ccc(C(=O)NC4CCN(C)CC4)cc3OC)nc2N1C1CCCC1
How it was run: (§1)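 Soluble protein was quantified by TMTpro 16plex LC-MS/MS after channel sums were equalised. It was obtained as the supernatant after 21,000xg for 90 min from pooled aliquots of K562 cells (2×10^6 cells/mL, 10 μM compound, 30 min) heated for 3 min across 48°C-58°C and extracted in PBS with 0.5% NP-40 at 4°C. Thermal stability values are relative to control samples and come from duplicates. They are given as log2 fold changes.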

volasertib = compound: CC[C@@H]1C(=O)N(C)c2cnc(Nc3ccc(C(=O)N[C@H]4CC[C@H](N5CCN(CC6CC6)CC5)CC4)cc3OC)nc2N1C(C)C [volasertib]
How it was run: as §1

[2] = compound: CC[C@H](C)N1C=C(C2=C(C=C(C=C21)C3=CN=C(C=C3)N4CCNCC4)C(=O)NCC5=C(C=C(NC5=O)C)C)C
How it was run: as §1

epoxomicin = compound: CC[C@H](C)[C@@H](C(=O)N[C@@H]([C@@H](C)O)C(=O)N[C@@H](CC(C)C)C(=O)[C@]1(CO1)C)NC(=O)[C@H]([C@@H](C)CC)N(C)C(=O)C [epoxomicin]
How it was run: as §1

[3] = compound: CCn1c(C(=O)N(C2CC2)C2CC2)cc2c3c(ncn3C)c(Nc3cc(C)n(C)n3)nc21
How it was run: as §1

[4] = compound: CCn1cc(-c2ccnc3[nH]c(-c4cccc(CN(C)C)c4)cc23)c(-c2ccc(NC(=O)N(C)C)cc2)n1
How it was run: as §1

[5] = compound: CN(C)CC(=O)Nc1ccc2[nH]c(=O)c3ccccc3c2c1
How it was run: as §1

rosiglitazone = compound: CN(CCOC1=CC=C(C=C1)C[C@H]2C(=O)NC(=O)S2)C3=CC=CC=N3 (racemic) [rosiglitazone]
How it was run: as §1

[6] = compound: CN1C2=C(C3=C1C(=O)N(N=C3)CC4=CC(=CC=C4)N)SC(=C2)S(=O)C
How it was run: as §1

[7] = compound: CN1CCC(CNc2ccc3ncc(-c4cccc(OC(F)(F)F)c4)n3n2)CC1
How it was run: as §1

saracatinib = compound: CN1CCN(CCOc2cc(OC3CCOCC3)c3c(Nc4c(Cl)ccc5c4OCO5)ncnc3c2)CC1 [saracatinib]
How it was run: as §1

sotrastaurin = compound: CN1CCN(c2nc(C3=C(c4c[nH]c5ccccc45)C(=O)NC3=O)c3ccccc3n2)CC1 [sotrastaurin]
How it was run: as §1

alvocidib = compound: CN1CC[C@H](c2c(O)cc(O)c3c(=O)cc(-c4ccccc4Cl)oc23)[C@H](O)C1 [alvocidib]
How it was run: as §1

Tubastatin A = compound: CN1CCc2c(c3ccccc3n2Cc2ccc(C(=O)NO)cc2)C1 [Tubastatin A]
How it was run: as §1

[8] = compound: CNC(=O)C1=CC=CC=C1NC2=NC(=NC=C2Cl)NC3=C(C=C(C=C3)N4CCOCC4)OC
How it was run: as §1

defactinib = compound: CNC(=O)c1ccc(Nc2ncc(C(F)(F)F)c(NCc3nccnc3N(C)S(C)(=O)=O)n2)cc1 [defactinib]
How it was run: as §1

rucaparib = compound: CNCc1ccc(-c2[nH]c3cc(F)cc4c3c2CCNC4=O)cc1 [rucaparib]
How it was run: as §1

[9] = compound: CNc1nc(-c2ccc3c(N)n[nH]c3c2)cc(N2C[C@@H](C(=O)NC3CCCCC3)CC[C@H]2C)n1
How it was run: as §1

encorafenib = compound: COC(=O)N[C@@H](C)CNc1nccc(-c2cn(C(C)C)nc2-c2cc(Cl)cc(NS(C)(=O)=O)c2F)n1 [encorafenib]
How it was run: as §1

[10] = compound: COC(=O)[C@H](CCSC)NC(=O)C1=C(C=C(C=C1)NC[C@H](CS)N)C2=CC=CC=C2
How it was run: as §1

UniProt Q13889, sequence (Q13889 whole entry, looked up): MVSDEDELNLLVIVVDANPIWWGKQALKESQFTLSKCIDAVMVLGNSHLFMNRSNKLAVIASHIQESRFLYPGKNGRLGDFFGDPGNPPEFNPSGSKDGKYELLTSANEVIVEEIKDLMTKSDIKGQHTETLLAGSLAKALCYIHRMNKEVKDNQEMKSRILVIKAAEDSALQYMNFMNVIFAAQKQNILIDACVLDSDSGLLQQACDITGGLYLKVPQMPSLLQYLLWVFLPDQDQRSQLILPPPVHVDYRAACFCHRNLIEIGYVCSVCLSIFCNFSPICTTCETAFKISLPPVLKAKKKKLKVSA
UniProt P05362, sequence (P05362 whole entry, looked up): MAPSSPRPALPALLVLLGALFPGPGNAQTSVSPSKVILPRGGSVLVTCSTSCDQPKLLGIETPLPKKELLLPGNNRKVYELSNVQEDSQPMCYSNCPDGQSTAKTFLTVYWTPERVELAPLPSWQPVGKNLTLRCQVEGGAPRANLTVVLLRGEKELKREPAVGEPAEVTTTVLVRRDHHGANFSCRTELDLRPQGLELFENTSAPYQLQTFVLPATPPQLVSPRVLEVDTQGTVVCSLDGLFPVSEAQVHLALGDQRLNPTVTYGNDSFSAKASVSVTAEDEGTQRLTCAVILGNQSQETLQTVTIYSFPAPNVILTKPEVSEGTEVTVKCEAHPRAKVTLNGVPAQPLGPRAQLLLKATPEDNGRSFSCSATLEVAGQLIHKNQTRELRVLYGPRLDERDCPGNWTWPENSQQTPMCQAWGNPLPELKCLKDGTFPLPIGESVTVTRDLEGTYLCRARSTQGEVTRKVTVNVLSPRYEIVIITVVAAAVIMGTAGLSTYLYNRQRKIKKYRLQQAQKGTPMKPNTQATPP
UniProt Q92947, sequence (Q92947 whole entry, looked up): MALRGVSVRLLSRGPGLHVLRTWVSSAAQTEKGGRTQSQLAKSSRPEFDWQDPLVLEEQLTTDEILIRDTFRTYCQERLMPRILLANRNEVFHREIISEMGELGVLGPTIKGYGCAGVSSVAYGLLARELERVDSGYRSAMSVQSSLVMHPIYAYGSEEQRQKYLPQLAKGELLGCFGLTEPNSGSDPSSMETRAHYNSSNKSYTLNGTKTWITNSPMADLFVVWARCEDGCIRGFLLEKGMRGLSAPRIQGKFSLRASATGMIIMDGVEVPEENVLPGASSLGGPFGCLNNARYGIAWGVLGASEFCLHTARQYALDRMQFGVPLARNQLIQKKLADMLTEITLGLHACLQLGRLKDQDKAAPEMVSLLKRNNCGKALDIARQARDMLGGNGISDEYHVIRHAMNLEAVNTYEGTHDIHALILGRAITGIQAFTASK
UniProt P29083, sequence (P29083 whole entry, looked up): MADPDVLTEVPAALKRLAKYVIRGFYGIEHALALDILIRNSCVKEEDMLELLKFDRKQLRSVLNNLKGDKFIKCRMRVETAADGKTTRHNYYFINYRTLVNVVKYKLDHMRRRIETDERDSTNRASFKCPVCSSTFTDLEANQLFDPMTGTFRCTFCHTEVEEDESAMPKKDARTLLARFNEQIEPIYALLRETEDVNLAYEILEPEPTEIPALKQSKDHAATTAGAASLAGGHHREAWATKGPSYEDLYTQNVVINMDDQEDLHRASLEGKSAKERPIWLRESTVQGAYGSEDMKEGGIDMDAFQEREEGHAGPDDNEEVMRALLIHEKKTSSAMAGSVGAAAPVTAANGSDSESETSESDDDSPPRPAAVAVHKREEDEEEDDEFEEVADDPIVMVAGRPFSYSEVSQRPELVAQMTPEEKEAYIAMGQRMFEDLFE
UniProt P51570, sequence (P51570 whole entry, looked up): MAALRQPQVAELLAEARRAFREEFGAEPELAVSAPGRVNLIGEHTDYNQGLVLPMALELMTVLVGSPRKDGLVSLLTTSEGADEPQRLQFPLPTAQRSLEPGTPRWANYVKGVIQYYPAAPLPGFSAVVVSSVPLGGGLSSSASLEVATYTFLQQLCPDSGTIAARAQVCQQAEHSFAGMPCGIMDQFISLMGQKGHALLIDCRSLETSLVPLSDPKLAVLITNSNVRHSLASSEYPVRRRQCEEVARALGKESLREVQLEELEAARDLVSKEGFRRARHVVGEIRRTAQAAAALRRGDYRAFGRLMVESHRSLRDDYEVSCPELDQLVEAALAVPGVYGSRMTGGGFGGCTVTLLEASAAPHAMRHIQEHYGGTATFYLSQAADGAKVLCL
UniProt Q16774, sequence (Q16774 whole entry, looked up): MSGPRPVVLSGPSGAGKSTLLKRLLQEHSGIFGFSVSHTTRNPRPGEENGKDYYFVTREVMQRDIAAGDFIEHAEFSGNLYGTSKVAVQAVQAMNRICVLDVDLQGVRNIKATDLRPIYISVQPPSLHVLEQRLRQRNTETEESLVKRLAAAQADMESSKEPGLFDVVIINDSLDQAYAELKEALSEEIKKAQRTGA
UniProt Q70Z53, sequence (Q70Z53 whole entry, looked up): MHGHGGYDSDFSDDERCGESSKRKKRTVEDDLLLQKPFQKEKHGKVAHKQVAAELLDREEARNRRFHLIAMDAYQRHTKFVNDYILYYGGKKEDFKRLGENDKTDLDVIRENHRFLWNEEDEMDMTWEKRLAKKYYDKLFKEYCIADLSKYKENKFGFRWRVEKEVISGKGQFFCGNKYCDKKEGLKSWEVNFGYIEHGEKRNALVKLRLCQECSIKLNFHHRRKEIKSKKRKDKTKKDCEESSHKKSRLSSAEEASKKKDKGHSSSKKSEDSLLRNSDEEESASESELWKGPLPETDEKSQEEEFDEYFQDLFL
UniProt Q9UBN7, sequence (Q9UBN7 whole entry, looked up): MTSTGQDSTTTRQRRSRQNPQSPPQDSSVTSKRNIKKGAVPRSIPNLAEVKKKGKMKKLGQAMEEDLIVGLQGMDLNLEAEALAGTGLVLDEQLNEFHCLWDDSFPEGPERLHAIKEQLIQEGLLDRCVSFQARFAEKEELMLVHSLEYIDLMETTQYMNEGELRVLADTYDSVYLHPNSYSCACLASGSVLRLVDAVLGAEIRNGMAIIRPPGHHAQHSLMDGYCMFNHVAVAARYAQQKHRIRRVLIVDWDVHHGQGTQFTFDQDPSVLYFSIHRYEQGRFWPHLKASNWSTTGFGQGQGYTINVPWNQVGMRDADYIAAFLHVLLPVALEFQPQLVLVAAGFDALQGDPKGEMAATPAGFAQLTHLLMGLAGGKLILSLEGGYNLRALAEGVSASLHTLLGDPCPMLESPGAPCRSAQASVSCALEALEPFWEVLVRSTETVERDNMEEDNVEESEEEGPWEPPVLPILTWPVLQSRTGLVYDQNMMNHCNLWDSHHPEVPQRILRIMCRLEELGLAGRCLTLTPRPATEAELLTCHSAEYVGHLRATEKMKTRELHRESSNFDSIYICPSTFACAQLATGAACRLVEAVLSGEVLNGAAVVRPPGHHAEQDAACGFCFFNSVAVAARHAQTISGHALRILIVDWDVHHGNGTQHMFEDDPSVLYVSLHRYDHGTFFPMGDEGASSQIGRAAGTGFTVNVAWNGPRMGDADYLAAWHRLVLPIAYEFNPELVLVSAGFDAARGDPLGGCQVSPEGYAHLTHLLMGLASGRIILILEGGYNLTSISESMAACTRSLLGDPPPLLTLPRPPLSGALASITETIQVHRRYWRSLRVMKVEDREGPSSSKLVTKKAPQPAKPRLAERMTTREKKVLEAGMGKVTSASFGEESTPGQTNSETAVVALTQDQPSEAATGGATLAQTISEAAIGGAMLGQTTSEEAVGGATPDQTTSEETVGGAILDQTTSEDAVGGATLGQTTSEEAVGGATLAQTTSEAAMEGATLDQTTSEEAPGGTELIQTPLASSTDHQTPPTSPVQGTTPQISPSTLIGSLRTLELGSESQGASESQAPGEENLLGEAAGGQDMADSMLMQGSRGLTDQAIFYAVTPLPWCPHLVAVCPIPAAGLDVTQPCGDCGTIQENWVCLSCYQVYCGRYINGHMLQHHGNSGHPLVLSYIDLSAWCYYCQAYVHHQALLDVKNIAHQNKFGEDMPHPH
UniProt P22087, sequence (P22087 whole entry, looked up): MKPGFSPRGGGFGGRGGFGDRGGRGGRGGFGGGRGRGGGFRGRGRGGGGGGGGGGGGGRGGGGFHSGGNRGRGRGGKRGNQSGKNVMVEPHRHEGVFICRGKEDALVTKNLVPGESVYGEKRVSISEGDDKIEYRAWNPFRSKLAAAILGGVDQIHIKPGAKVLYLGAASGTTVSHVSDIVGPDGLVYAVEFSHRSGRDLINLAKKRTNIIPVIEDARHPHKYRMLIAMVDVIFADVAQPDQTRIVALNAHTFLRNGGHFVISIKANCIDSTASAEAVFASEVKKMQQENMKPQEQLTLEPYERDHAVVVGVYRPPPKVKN

Row | Target | log2 fold change [1] | log2 fold change (volasertib) | log2 fold change [2] | log2 fold change (epoxomicin) | log2 fold change [3] | log2 fold change [4] | log2 fold change [5] | log2 fold change (rosiglitazone) | log2 fold change [6] | log2 fold change [7] | log2 fold change (saracatinib) | log2 fold change (sotrastaurin) | log2 fold change (alvocidib) | log2 fold change (Tubastatin A) | log2 fold change [8] | log2 fold change (defactinib) | log2 fold change (rucaparib) | log2 fold change [9] | log2 fold change (encorafenib) | log2 fold change [10]
1 | GCDH (UniProt Q92947) | -0.029 | 0.039 | -0.003 | 0.024 | -0.021 | -0.051 | 0.008 | 0.013 | -0.048 | 0.072 | 0.035 | 0.07 | 0 | 0.004 | -0.054 | -0.012 | 0.045 | 0.009 | -0.047 | 0.008
2 | FRA10AC1 isoform 3 (UniProt Q70Z53) | -0.086 | -0.613 (active) | -0.034 | 0.041 | -0.058 | 0.025 | -0.013 | 0.115 | 0.093 | 0.057 | 0.125 | 0.133 | 0.132 | -0.023 | -0.01 | 0 | -0.035 | -0.196 | -0.103 | -0.067
3 | GTF2E1 (UniProt P29083) | -0.267 | -0.567 (active) | 0.096 | -0.015 | -0.062 | 0.023 | 0.072 | 0.033 | -0.034 | -0.084 | -0.026 | -0.11 | -0.148 | 0.064 | 0 | -0.272 | -0.126 | -0.047 | 0.199 | -0.099
4 | GALK1 isoform 2 (UniProt P51570) | -0.03 | -0.009 | 0.053 | 0.131 | 0.026 | -0.064 | 0.106 | 0.024 | -0.049 | -0.03 | 0.117 | -0.096 | -0.035 | -0.011 | -0.049 | -0.032 | -0.014 | 0.055 | 0.007 | -0.006
5 | HDAC6 (UniProt Q9UBN7) | 0.013 | 0.005 | 0.014 | -0.069 | -0.074 | -0.157 | 0.068 | -0.065 | 0.058 | -0.04 | -0.067 | -0.013 | -0.009 | 1.01 (active) | -0.037 | -0.028 | -0.028 | 0.09 | -0.135 | -0.014
6 | ICAM1 (UniProt P05362) | 0.155 | 0.078 | -0.028 | 0.008 | -0.02 | 0.012 | -0.039 | -0.002 | -0.073 | 0.223 (active) | 0.035 | 0.07 | -0.004 | -0.03 | -0.073 | -0.026 | 0.049 | 0.099 | -0.004 | 0.043
7 | FBL (UniProt P22087) | 0.283 | 0.151 | -0.034 | -0.396 | -0.106 | 0.184 | -0.143 | -0.144 | 0.359 | 0.34 | 0.11 | -0.016 | 0.262 | -0.022 | -0.012 | 0.375 | 0.511 | 0.002 | 0.096 | 0.023
8 | GTF2H3 (UniProt Q13889) | 0.004 | -0.122 | 0.066 | -0.099 | -0.035 | 0.115 | 0.052 | -0.046 | 0.027 | -0.34 (active) | -0.099 | -0.079 | -0.071 | 0.124 | 0.008 | 0.009 | 0.09 | -0.001 | -0.073 | 0.043
9 | GUK1 isoform 2 (UniProt Q16774) | -0.116 | 0.081 | 0.097 | 0.12 | -0.151 | -0.167 | 0.049 | 0.158 | 0 | 0.071 | 0.001 | -0.223 | -0.092 | 0.064 | 0.027 | -0.162 | 0.175 | 0.026 | -0.079 | 0
